Among the data in publication PMC7862700, “An all-to-all approach to the identification of sequence-specific readers for epigenetic DNA modifications on cytosine” are binding signal values, retold here.

What all share (test): DAPPL (digital affinity profiling via proximity ligation, sequencing); 10 mM Tris-HCl pH 7.5, 50 mM NaCl, 1 mM DTT, 4% glycerol, room temperature, 30 min; GST-TFs on glutathione beads, 16-mer random dsDNA library, 0.1% formaldehyde crosslink after washing; high values mean tight binding
The target in one experiment is T1, FLI1 (Homo sapiens, UniProt Q01543 1-452).
T1 sequence: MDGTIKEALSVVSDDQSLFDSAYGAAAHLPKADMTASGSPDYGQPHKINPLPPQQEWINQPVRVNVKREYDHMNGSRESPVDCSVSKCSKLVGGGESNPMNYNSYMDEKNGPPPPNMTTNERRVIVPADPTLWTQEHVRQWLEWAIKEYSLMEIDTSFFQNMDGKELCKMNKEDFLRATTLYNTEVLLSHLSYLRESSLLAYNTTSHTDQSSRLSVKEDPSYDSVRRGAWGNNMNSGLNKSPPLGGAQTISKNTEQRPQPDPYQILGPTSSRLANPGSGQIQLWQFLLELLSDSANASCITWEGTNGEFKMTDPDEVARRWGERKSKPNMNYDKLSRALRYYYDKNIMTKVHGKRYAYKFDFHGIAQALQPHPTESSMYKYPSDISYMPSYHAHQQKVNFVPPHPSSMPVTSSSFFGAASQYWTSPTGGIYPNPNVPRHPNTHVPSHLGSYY
As to conditions: protein: recombinant; tags: N-terminal GST; dsDNA, one strand shown. Put shortly: (§1)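 Binding signal is given per hexamer as its read frequency for a factor divided by its frequency in the tag-only sample. GST-fused human transcription factors were expressed in yeast, captured on glutathione beads, barcoded with DNA and pooled with that sample, then incubated with 200 nmole of a 16-mer random double-stranded DNA library in Tris/NaCl/DTT/glycerol buffer for 30 min at room temperature. The pools were then washed, crosslinked, proximity-ligated, amplified by PCR and sequenced on an Illumina NextSeq500.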

The target of the next experiment is T2, ELK1 (Homo sapiens, UniProt P19419 1-428).
T2 sequence: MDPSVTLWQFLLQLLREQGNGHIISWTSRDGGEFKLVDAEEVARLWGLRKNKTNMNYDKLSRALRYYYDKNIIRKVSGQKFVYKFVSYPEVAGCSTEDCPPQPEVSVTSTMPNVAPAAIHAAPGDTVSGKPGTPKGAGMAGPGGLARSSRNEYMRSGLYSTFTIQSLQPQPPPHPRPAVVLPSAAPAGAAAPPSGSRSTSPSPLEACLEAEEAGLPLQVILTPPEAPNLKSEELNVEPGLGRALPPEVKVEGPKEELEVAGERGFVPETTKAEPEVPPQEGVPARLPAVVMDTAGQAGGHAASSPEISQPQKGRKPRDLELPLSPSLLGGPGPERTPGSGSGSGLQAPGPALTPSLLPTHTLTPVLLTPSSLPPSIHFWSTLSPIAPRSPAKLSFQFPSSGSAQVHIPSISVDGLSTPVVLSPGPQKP
As to conditions: protein: recombinant; tags: N-terminal GST; dsDNA, one strand shown. A digest of the protocol:
as §1

The target of a further experiment is T3, GABPA (Homo sapiens, UniProt Q06546 1-454).
T3 sequence: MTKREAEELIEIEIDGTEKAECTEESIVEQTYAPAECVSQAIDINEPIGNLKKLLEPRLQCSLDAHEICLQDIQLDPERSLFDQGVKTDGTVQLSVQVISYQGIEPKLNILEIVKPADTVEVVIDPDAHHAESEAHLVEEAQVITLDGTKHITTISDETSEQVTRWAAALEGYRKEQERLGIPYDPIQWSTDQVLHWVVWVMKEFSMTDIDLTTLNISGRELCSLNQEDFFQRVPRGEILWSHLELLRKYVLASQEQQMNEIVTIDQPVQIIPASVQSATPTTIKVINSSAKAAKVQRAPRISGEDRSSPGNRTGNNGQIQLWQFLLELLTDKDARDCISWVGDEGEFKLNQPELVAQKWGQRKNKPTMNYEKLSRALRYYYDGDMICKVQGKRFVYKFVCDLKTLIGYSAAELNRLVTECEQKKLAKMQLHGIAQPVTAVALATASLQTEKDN
As to conditions: protein: recombinant; tags: N-terminal GST; dsDNA, one strand shown. A digest of the protocol: as §1

The target in the next experiment is T4, ERG (Homo sapiens, UniProt P11308 1-479).
T4 sequence: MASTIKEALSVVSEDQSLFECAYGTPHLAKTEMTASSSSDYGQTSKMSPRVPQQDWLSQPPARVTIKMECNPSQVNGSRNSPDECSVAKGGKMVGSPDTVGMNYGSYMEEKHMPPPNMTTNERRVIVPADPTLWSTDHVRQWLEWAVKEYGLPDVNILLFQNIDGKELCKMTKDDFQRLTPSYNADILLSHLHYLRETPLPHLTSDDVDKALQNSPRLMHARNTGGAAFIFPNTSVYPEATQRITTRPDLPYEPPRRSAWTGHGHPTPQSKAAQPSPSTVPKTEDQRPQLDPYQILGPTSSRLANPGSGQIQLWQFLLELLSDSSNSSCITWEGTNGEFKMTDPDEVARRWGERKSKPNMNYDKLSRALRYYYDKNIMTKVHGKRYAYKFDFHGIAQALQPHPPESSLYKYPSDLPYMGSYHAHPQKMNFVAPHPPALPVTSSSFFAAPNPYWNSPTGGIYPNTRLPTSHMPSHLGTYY
As to conditions: protein: recombinant; tags: N-terminal GST; dsDNA, one strand shown. Put shortly: as §1

The next experiment deals with ELF1 (Homo sapiens, UniProt P32519 1-619). As to conditions: protein: recombinant; tags: N-terminal GST; dsDNA, one strand shown. A digest of the protocol: as §1
Sequence of ELF1 (P32519 whole entry): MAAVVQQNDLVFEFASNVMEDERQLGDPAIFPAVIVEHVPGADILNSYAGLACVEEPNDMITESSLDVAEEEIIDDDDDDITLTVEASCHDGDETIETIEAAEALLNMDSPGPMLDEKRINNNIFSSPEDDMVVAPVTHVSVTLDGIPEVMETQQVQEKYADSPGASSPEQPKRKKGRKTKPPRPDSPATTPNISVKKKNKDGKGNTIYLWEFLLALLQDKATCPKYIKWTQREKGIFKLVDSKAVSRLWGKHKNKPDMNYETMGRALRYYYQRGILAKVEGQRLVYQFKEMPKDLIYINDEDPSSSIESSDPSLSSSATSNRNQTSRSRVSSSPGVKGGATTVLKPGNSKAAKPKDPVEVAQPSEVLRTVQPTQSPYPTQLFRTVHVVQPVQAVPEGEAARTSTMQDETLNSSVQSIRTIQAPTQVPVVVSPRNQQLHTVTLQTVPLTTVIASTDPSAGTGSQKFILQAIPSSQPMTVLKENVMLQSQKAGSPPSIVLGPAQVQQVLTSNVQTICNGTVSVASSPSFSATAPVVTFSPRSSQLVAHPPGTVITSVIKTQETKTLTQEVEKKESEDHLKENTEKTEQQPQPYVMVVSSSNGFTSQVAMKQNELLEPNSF
Another experiment addresses T5, EHF (Homo sapiens, UniProt Q9NZC4 1-300).
T5 sequence: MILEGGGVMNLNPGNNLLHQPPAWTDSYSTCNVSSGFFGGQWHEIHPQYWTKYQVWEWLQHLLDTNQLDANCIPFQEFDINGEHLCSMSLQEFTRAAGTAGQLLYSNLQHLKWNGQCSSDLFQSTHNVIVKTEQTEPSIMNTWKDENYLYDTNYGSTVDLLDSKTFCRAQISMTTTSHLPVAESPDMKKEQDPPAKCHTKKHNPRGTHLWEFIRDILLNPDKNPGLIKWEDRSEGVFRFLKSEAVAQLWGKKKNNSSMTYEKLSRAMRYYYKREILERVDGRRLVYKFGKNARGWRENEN
As to conditions: protein: recombinant; tags: N-terminal GST; dsDNA, one strand shown. A digest of the protocol: as §1

The target of a further experiment is SPI1 (Homo sapiens, UniProt P17947 1-270). As to conditions: protein: recombinant; tags: N-terminal GST; dsDNA, one strand shown. A digest of the protocol: as §1
In a further experiment the target is SPIB (Homo sapiens, UniProt Q01892 1-262). As to conditions: protein: recombinant; tags: N-terminal GST; dsDNA, one strand shown. A digest of the protocol: as §1
Sequence of SPIB (Q01892 whole entry): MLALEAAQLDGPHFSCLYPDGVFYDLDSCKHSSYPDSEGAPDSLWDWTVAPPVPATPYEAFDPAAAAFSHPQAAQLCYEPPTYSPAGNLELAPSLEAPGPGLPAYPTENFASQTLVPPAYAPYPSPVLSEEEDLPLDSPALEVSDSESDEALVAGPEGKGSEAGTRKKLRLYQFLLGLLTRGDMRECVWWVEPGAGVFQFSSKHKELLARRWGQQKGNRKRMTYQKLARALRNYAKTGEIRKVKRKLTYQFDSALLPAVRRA
The target of the next experiment is T6, ELK3 (Homo sapiens, UniProt P41970 1-407).
T6 sequence: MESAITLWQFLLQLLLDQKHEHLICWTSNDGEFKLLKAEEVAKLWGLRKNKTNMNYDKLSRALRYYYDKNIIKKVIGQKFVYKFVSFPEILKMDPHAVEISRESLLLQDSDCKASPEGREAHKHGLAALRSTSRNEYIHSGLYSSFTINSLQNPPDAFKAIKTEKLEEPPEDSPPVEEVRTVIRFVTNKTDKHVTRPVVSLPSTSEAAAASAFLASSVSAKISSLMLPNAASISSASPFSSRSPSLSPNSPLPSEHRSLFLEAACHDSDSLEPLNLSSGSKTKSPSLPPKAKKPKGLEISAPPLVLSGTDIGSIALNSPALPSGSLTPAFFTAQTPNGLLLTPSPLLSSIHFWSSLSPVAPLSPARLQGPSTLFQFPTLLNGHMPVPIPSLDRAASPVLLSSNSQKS
As to conditions: protein: recombinant; tags: N-terminal GST; dsDNA, one strand shown. Put shortly:
as §1

In a further experiment the target is T7, FEV (Homo sapiens, UniProt Q99581 1-238).
T7 sequence: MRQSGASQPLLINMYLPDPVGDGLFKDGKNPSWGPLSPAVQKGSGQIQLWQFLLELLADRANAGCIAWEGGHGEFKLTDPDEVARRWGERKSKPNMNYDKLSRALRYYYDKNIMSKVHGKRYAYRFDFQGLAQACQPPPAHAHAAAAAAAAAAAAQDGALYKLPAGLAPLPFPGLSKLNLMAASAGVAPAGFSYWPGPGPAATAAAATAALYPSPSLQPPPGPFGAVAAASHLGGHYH
As to conditions: protein: recombinant; tags: N-terminal GST; dsDNA, one strand shown. A digest of the protocol:
as §1

The next experiment has as its target ETV5 (Homo sapiens, UniProt P41161 1-510). As to conditions: protein: recombinant; tags: N-terminal GST; dsDNA, one strand shown. Put shortly:
as §1

The target in another experiment is HSF1 (Homo sapiens, UniProt Q00613 1-529). As to conditions: protein: recombinant; tags: N-terminal GST; chain copies: 3; dsDNA, one strand shown. A digest of the protocol: as §1
Sequence of HSF1 (Q00613 whole entry): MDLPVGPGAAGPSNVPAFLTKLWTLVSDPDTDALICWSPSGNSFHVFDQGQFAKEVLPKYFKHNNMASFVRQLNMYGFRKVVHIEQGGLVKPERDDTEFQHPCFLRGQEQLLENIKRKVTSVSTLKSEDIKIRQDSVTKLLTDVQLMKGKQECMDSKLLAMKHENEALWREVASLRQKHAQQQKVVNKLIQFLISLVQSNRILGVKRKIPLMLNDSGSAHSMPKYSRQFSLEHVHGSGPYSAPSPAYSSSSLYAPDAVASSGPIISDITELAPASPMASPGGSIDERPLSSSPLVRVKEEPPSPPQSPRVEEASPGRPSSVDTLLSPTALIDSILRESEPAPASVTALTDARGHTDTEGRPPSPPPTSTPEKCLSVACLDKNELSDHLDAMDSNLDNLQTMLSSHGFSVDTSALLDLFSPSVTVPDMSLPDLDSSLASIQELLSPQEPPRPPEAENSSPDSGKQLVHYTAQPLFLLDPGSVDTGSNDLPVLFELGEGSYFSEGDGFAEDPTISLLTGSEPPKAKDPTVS
In a further experiment the target is T8, SPIC (Homo sapiens, UniProt Q8N5J4 1-248).
T8 sequence: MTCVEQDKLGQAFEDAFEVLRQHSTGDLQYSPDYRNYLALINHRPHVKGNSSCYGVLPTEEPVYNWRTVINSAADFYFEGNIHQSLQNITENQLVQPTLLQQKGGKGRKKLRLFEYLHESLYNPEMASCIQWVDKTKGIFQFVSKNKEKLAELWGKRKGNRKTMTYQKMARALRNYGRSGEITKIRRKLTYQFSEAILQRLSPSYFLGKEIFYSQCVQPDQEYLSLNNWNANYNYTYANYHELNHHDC
As to conditions: protein: recombinant; tags: N-terminal GST; dsDNA, one strand shown. A digest of the protocol: as §1

Another experiment concerns the target ELF4 (Homo sapiens, UniProt Q99607 1-663). As to conditions: protein: recombinant; tags: N-terminal GST; dsDNA, one strand shown. Put shortly: as §1
The next experiment concerns the target T9, ELK4 (Homo sapiens, UniProt P28324-2 1-405).
T9 sequence: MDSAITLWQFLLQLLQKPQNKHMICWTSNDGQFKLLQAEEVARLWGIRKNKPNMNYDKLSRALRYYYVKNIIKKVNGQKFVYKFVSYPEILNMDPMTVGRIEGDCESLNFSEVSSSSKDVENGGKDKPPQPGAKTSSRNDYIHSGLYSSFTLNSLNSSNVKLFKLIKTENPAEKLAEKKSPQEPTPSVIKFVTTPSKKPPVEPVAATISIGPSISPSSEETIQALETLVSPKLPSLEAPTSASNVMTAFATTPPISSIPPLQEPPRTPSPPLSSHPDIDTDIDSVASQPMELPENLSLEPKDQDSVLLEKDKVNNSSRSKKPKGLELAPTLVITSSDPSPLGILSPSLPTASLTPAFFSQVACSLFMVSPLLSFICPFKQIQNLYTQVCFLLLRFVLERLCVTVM
As to conditions: protein: recombinant; tags: N-terminal GST; dsDNA, one strand shown. A digest of the protocol: as §1

Another experiment deals with T10, ETV2 (Homo sapiens, UniProt O00321 1-342).
T10 sequence: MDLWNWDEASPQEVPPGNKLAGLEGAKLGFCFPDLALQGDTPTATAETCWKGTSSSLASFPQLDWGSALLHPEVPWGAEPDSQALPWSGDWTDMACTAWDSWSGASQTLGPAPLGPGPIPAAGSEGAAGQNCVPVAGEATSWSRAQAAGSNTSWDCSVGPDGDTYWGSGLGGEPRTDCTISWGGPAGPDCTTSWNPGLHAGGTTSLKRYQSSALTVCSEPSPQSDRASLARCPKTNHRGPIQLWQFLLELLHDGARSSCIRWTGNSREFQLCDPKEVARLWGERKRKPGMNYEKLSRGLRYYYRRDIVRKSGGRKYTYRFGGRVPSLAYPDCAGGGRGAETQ
As to conditions: protein: recombinant; tags: N-terminal GST; dsDNA, one strand shown. A digest of the protocol: as §1

A further experiment deals with T11, ELF3 (Homo sapiens, UniProt P78545 1-371).
T11 sequence: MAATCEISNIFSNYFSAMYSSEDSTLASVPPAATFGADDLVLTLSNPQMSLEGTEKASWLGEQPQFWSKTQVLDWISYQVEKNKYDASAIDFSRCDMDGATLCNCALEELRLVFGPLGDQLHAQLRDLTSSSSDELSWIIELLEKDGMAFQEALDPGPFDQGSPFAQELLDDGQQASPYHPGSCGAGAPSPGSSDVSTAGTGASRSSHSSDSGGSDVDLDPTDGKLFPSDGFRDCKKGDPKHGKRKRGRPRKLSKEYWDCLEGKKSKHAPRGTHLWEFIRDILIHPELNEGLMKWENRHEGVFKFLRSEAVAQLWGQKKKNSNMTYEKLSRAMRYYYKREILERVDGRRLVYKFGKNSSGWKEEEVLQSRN
As to conditions: protein: recombinant; tags: N-terminal GST; dsDNA, one strand shown. Put shortly: as §1

A further experiment concerns the target CRX (Homo sapiens, UniProt O43186 1-299). As to conditions: protein: recombinant; tags: N-terminal GST; dsDNA, one strand shown. A digest of the protocol: as §1
The target of the next experiment is ETV1 (Homo sapiens, UniProt P50549 1-477). As to conditions: protein: recombinant; tags: N-terminal GST; dsDNA, one strand shown. A digest of the protocol: as §1
Sequence of ETV1 (P50549 whole entry): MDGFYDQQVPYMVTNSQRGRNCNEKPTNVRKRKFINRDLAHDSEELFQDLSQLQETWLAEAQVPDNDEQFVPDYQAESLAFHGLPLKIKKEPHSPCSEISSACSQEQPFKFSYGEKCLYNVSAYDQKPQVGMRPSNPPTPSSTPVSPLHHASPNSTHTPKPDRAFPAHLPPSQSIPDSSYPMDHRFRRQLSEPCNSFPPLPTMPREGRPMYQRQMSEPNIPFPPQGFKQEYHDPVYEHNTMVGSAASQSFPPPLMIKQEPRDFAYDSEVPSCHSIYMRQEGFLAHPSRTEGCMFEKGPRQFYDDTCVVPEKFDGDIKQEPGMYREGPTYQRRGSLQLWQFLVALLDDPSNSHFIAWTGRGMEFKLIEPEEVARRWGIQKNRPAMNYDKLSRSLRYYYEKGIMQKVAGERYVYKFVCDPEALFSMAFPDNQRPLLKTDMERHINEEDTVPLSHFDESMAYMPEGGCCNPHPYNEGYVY

Sequence of ETV5 (P41161 whole entry): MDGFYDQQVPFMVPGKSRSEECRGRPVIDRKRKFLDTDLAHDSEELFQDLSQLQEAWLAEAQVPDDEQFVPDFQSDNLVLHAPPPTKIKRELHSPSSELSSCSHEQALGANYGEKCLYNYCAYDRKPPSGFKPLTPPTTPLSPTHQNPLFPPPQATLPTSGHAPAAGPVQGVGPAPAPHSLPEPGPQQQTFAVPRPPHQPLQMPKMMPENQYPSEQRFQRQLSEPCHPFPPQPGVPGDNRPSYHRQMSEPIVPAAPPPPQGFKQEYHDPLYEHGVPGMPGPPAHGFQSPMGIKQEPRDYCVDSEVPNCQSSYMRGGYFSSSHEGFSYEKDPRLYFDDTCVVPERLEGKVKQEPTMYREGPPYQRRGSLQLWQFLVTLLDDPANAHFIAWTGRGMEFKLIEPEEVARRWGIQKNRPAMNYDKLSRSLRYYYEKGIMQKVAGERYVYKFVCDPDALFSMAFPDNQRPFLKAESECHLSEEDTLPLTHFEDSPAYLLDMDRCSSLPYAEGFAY
Sequence of CRX (O43186 whole entry): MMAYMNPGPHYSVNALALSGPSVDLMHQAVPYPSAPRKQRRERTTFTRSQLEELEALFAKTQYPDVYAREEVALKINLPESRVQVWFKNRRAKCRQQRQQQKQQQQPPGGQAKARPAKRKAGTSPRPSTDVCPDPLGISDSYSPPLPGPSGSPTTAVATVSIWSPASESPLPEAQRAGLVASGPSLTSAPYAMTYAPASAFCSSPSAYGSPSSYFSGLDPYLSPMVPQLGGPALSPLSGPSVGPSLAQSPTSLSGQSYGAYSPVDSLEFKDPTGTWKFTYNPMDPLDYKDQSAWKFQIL
Sequence of ELF4 (Q99607 whole entry): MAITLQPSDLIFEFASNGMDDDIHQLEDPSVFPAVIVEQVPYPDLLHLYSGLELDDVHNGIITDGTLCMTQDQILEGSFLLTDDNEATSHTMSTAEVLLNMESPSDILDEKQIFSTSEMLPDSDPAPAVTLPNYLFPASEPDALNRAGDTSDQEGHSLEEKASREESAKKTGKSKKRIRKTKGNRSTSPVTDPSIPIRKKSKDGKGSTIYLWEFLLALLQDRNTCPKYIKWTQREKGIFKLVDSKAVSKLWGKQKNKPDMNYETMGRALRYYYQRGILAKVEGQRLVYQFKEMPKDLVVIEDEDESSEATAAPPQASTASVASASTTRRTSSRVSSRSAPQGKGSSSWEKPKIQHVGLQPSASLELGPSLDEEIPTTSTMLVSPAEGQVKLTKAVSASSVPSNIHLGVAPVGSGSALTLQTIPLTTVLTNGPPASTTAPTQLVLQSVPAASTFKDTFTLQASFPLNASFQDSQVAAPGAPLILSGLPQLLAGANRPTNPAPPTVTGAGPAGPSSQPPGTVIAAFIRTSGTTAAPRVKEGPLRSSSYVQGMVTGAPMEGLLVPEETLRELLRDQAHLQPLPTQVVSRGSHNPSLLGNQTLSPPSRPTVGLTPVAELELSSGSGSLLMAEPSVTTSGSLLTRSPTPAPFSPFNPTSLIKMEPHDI

ACGGCT: the binding signal with FLI1 is 1.02 fold enrichment (6-mer frequency, TF over GST control); with ELK1, 1.16 fold enrichment (6-mer frequency, TF over GST control); with GABPA, 1.13 fold enrichment (6-mer frequency, TF over GST control); in the experiment with ERG, 1.12 fold enrichment (6-mer frequency, TF over GST control); in the experiment with ELF1, 1.08 fold enrichment (6-mer frequency, TF over GST control); with EHF, 1 fold enrichment (6-mer frequency, TF over GST control). Moreover, the binding signal in the experiment with SPI1 was 1.18 fold enrichment (6-mer frequency, TF over GST control); with SPIB, 1.14 fold enrichment (6-mer frequency, TF over GST control); with ELK3 it was 1.05 fold enrichment (6-mer frequency, TF over GST control); with FEV, 1.2 fold enrichment (6-mer frequency, TF over GST control); with ETV5, 1.13 fold enrichment (6-mer frequency, TF over GST control); with HSF1 it was 1.13 fold enrichment (6-mer frequency, TF over GST control). The binding signal with SPIC was 1.1 fold enrichment (6-mer frequency, TF over GST control); with ELF4 it was 1.1 fold enrichment (6-mer frequency, TF over GST control); with ELK4, 1.14 fold enrichment (6-mer frequency, TF over GST control); with ETV2 it was 1.07 fold enrichment (6-mer frequency, TF over GST control); in the experiment with ELF3 it was 1.13 fold enrichment (6-mer frequency, TF over GST control); in the experiment with CRX, 1.36 fold enrichment (6-mer frequency, TF over GST control). Moreover, the binding signal with ETV1 was 1.05 fold enrichment (6-mer frequency, TF over GST control).
